Screens as filed in PubChem BioAssay.
Rows were chosen to be rich in hits. Some 9.4% of all compounds tested hit in one or more screens of this group.
Pf growth 96h – Primary qHTS for delayed death inhibitors of the malarial parasite plastid, 96 hour incubation. P. falciparum luciferase reporter growth, 96 h. Potency, µM (top dose mostly 28.7 µM), most hits filed as inhibitors. actives 6.9% (n = 320,000). AID 504834, 2011
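Parasite growth measured via integrated firefly luciferase reporter in P. falciparum. Infected erythrocytes at 2% hematocrit, 0.05% parasitemia final were treated 96 hours at 37 C under 5% CO2, and luminescence was read.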
SARS PLpro yeast – qHTS of Yeast-based Assay for SARS-CoV PLP; AID 485353, 2010; Potency, µM (highest dose often 32.9 µM), actives largely listed as activators; S. cerevisiae expressing SARS-CoV PLpro, growth rescue; actives 0.19% (n = 330,000); calls by dose curve; further: nearly all actives have a fitted effect of over 55% in size
AMA1-RON2 inh – qHTS for Inhibitors of AMA1-RON; Towards Development of Antimalarial Drug Lead: Primary Screen. Plasmodium falciparum AMA1 (3D7) - RON2 peptide interaction. AlphaScreen AMA1-biotinylated RON2 peptide binding. Potency, µM (series often up to 58.2 µM), actives largely listed as inhibitors. actives 0.2% (n = 360,000). AID 720542, 2013; further: nearly all actives have a fitted effect of over 45% in size
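AMA1 (3D7) with his tag at 25 nM final met compounds first, then biotinylated RON2 peptide at 25 nM; detection used donor plus acceptor beads, 10 µg/mL apiece, read by AlphaScreen after 30 min at room temperature.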
Pf growth 48h – Primary qHTS for delayed death inhibitors of the malarial parasite plastid, 48 hour incubation; P. falciparum luciferase growth in erythrocytes, 48 h; Potency, µM (titrated, usually from 28.7 µM), most hits filed as inhibitors; actives 5.9% (n = 310,000)
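Growth was read as firefly luciferase luminescence after a 48 h, 37 C, 5% CO2 exposure of compounds to reporter-bearing P. falciparum cultures (0.1% parasitemia, 2% hematocrit final) in Albumax-supplemented RPMI 1640.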
Large screens that a line does not name were inactive. Unless noted, the call rests on the fitted dose curve; in most records, active means well fitted curve in the direction sought with a large enough effect; inconclusive means small, poorly fitted or top-dose-only effect, or another doubt; inactive means no such curve, though single readings can be large; an effect the other way counts as inactive or inconclusive.

COc1cccc(CNC(=O)[C@H](C)NC(=O)N2CC(=O)Nc3ccccc32)c1	none (no result: Pf growth 96h, SARS PLpro yeast, Pf growth 48h)
COc1ccc(NC2=C(C(C)=O)C(c3ccc4c(c3)OCO4)C(C(C)=O)C(C)(O)C2)cc1 (stereo not given)	none
c1ccc(COc2ccccc2CNC2CCCC2)cc1	Pf growth 96h 5.2µM, Pf growth 48h inconclusive
Cc1ccccc1-c1ccc(/C=C2/SC(N3CCOCC3)=NC2=O)o1	Pf growth 96h inconclusive, Pf growth 48h 10µM
O=C(Nc1nnc(-c2ccco2)o1)c1ccc(S(=O)(=O)N2CCCC2)cc1	Pf growth 96h inconclusive, Pf growth 48h 11.7µM
O=C1c2ccccc2C(=O)N1CCCn1c(=O)oc2ccccc21	none
CC(=O)N1CCc2c(sc(NC(=O)C3COc4ccccc4O3)c2C(N)=O)C1 (stereo not given)	Pf growth 96h 12µM
Oc1ccc(NC(=S)Nc2ccc(F)cc2)cc1	none
Cc1ccc(-c2csc3ncnc(SCC(N)=O)c23)cc1	none
N#CCC(=O)Nc1ccc(C(=O)OCC(=O)C23CC4CC(CC(C4)C2)C3)cc1	Pf growth 96h inconclusive, Pf growth 48h 13µM
O=C(c1ccccc1)N1N=C(c2ccccc2)CC1c1ccc2nccnc2c1 (stereo not given)	Pf growth 96h inconclusive, Pf growth 48h 9.3µM
COc1ccc(/C=N/Nc2nc(Nc3ccccc3)nc(N3CCCC3)n2)cc1[N+](=O)[O-]	Pf growth 48h 2.1µM
CCn1cc([N+](=O)[O-])c(C(=O)N2CCCC2)n1	none (no result: Pf growth 96h)
CN1CCN(C(=O)CCN2C(=O)/C(=C\c3ccc(F)cc3)SC2=S)CC1	none (no result: Pf growth 96h, Pf growth 48h)
CCNc1nc(NC(C)(C)C)nc(N2CCCC2)n1	Pf growth 48h 1.5µM
CC(=O)Nc1ccc(S(=O)(=O)NCCN2CCNC2=O)cc1Cl	Pf growth 96h 7.4µM, Pf growth 48h inconclusive
Cc1cccc(-c2cc3nc(C)cc(NCCCN(C)C)n3n2)c1	Pf growth 48h 10µM
CCOC(=O)c1ccc(NC(=O)Nc2c(C)nn(C)c2C)cc1	Pf growth 96h 12µM
COc1ccc(-c2noc(CCC(=O)NCCCN3CCC(Cc4ccccc4)CC3)n2)cc1	none
COc1cc(/C=C/C(=O)N2CCN(CC(O)COc3ccccc3)CC2)cc(OC)c1OC (stereo not given)	Pf growth 96h 4.15µM, Pf growth 48h inconclusive
COC(=O)CC1COc2ccccc2N1S(=O)(=O)c1ccc(OC)cc1 (stereo not given)	Pf growth 96h inconclusive, Pf growth 48h inconclusive
CC(=O)Nc1ccc(N=Nc2ccccc2)cc1	none
S=C(NCc1ccc(Cl)cc1)Nc1ccncc1	Pf growth 48h 13µM
CCN1CCCC1CNC(=O)c1cc(OC)c(OC)c(OC)c1 (stereo not given)	none (no result: Pf growth 48h)
CC(=O)Nc1ccc2sc(NC(=O)CN3CCOCC3)nc2c1	Pf growth 96h inconclusive
CCC[C@@H](O)c1cc2cc(OC)c(OC)cc2c(=O)o1	Pf growth 96h 2.6µM
Cc1ccccc1NC(NC(=O)OCCn1c([N+](=O)[O-])cnc1C)C(Cl)(Cl)Cl (stereo not given)	Pf growth 48h inconclusive
COc1cc(C#N)ccc1OCC(=O)Nc1cccc(S(=O)(=O)N2CCCC2)c1	Pf growth 96h 8.28µM, Pf growth 48h 9.28µM
O=S(=O)(c1ccc2nc(N3CCN(c4ccccc4F)CC3)ccc2c1)N1CCCCC1	Pf growth 96h inconclusive
CC(=O)NC(=S)Nc1cccc([N+](=O)[O-])c1	none
CCCC(C)NC(=S)NC(=O)c1cc(S(=O)(=O)N2CCOCC2)ccc1C (stereo not given)	Pf growth 96h inconclusive, Pf growth 48h inconclusive
CCN(CC)S(=O)(=O)c1cc(NC(=O)CN2CCN(c3ccccn3)CC2)ccc1C	Pf growth 96h inconclusive, Pf growth 48h inconclusive
Cc1ccc(C(=O)NC(=S)NNC(=O)CC#N)cc1	none
CC1CCN(S(=O)(=O)c2ccc3nc(N4CCN(c5ccccc5)CC4)ccc3c2)CC1	Pf growth 96h 10µM
C=CCOC(=O)C1=C(C)NC(SCC(=O)Nc2ccccc2)=C(C#N)C1c1ccco1 (stereo not given)	Pf growth 96h inconclusive, Pf growth 48h 9.3µM
Cc1ccc(C(=O)Nc2cccc(NC(=O)c3cccs3)c2)c(C)c1	Pf growth 96h 12µM, Pf growth 48h inconclusive
CC(=O)c1ccc(N2CCN(C(=O)c3cc4c(C)nc5ccccc5c4o3)CC2)cc1	Pf growth 96h inconclusive
O=C(Nc1ccc(N2CCCC2)cc1)c1cccc(-c2cc3ccccc3oc2=O)c1	Pf growth 96h 0.415µM
C[C@@H](C(=O)Nc1ccc2ccccc2c1)[C@H]1C[C@]1(C)[C@H](NS(=O)(=O)c1ccc(-c2ccccc2)cc1)c1ccccc1	Pf growth 96h 8.3µM, Pf growth 48h 12µM
Cc1ccc(Cn2ccsc2=NC(=O)COC(=O)c2ccc(NC(=O)CC#N)cc2)cc1	Pf growth 96h 10µM, Pf growth 48h 13µM
CC(C)=CCN1CCNC(=O)C1CC(=O)NCc1nc(C)c(C)s1 (stereo not given)	Pf growth 96h 2.3µM
Cc1cc(C)n(CC(O)COCc2ccccc2)n1 (stereo not given)	Pf growth 96h 12µM
CCN(CC)CCCNC(=S)N(Cc1cccnc1)Cc1cc2cccc(C)c2[nH]c1=O	Pf growth 96h inconclusive, Pf growth 48h inconclusive
O=C(Nc1cccnc1Cl)C1CCCN(c2ncnc3c2nc2n3CCCCC2)C1 (stereo not given)	Pf growth 96h 12µM
CC1CN(C(=O)c2cccc(C(=O)N3CC(C)OC(C)C3)c2)CC(C)O1 (stereo not given)	Pf growth 96h 15µM
O=C(NS(=O)(=O)NC1CCCCC1)C1=C(N2CCCC2)COC1=O	none (no result: Pf growth 96h, Pf growth 48h)
COc1ccc(OC)c(N/C(=N/c2nc(C)cc(C)n2)NC(C)=O)c1	none
COc1ccc(S(=O)(=O)N2CCC(C(=O)NC3CCCCC3C)CC2)cc1 (stereo not given)	none
O=S(=O)(NCc1ccccn1)c1cccc2nsnc12	none (no result: Pf growth 48h)
Cc1ccc(C(=O)N(CCc2ccccc2)Cc2ccccc2)cc1S(=O)(=O)N1CCOCC1	none (no result: Pf growth 96h, SARS PLpro yeast, Pf growth 48h)
O[C@H]1[C@H](O)[C@@H](O)CN2CC[C@H](O)[C@H]12	none
